Compounds with a hit are over-represented: about 8.8% of the library has one in this group of screens.
KB-V1 MDR tox – qHTS assay for MDR1-selective chemotherapeutics: Primary screen using the drug-selected MDR subline cells KB-V1; Potency, µM (titrated, usually from 46.1 µM), hits mostly cytotoxic; KB-V1 MDR cells viability, CellTiter-Glo, 72 h; 3.4% of 400,000 active; also: potency is read from the fitted curve at half-maximal effect; nearly all actives have a fitted effect of over 60% in size
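KB-V1 MDR subline cells in DMEM (phenol-red free, 10% FBS) exposed to compounds in qHTS concentration series for 72 h at 37 degrees C. Viability read by CellTiter-Glo luminescence; concentration-effect curves fitted after normalization and correction.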
HT1080 IDH1KD tx – qHTS for induction of synthetic lethality in tumor cells producing 2HG: qHTS for the HT-1080-IDH1KD cell line | HT-1080 IDH1 knockdown viability, ATP luminescence, 48 h | Potency, µM (highest dose often 46.1 µM), for inactives: top-dose activity, negative = toxicity, usual class: cytotoxic | 2% of 360,000 active;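 also: potency is read from the fitted curve at half-maximal effect; 0% = DMSO wells and -100% = cell-free medium wells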
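% activity derives from luminescence (CellTiter-Glo), normalised to DMSO and no-cell wells. HT-1080-IDH1KD cells, 750/well, had 48 h compound exposure at 37 °C.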
KB-3-1 tox – qHTS assay for MDR1-selective chemotherapeutics: Primary screen using the parental adenocarcinoma cell KB-3-1; KB-3-1 viability, CellTiter-Glo ATP luminescence, 72 h; Potency, µM (series often up to 46.1 µM), actives largely listed as cytotoxic; 1.4% of 400,000 active; also: potency is read from the fitted curve at half-maximal effect; nearly all actives have a fitted effect of over 60% in size
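KB-3-1 cells, DMEM (no phenol red) + 10% FBS; compound by pin transfer, 72 h, 37 °C. Readout: CellTiter-Glo luminescence after 10 min. Data normalized, curve-fitted.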
IL1B secr inh – qHTS for Inhibitors of Inflammasome Signaling: IL-1-beta AlphaLISA Primary Screen; activity change, % at 57.5 µM; AID 743279, 2014; THP-1 LPS/ATP IL-1B secretion, AlphaLISA, 16 h; hits give low values; 4.7% of 360,000 active; in the data active = activity change below about -50%; inconclusive = mostly about -30% to -49%
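THP-1 cells pretreated 1 hr with compounds (up to 57.5 uM final), then stimulated with LPS (250 ng/mL final) plus ATP (1.25 mM final); secreted IL-1B measured by AlphaLISA after 16 hr, decreased signal indicating inhibition.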
HT1080-NT tox – qHTS for induction of synthetic lethality in tumor cells producing 2HG: qHTS for the HT-1080-NT fibrosarcoma cell line | HT-1080-NT fibrosarcoma viability, CellTiter-Glo ATP luminescence, 48 h | Potency, µM (highest dose often 46.1 µM), inactives show top-dose activity, negative = less viability, hits mostly cytotoxic | 1.6% of 360,000 active;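 also: NT is the 2HG producing partner of a matched IDH1 knockdown line; potency is read from the fitted curve at half-maximal effect; 0% = DMSO-treated cells and -100% = media-only wells without cells; nearly all actives have a fitted effect of over 55% in size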
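Compounds were tested in concentration-response format on HT-1080-NT cells for 48 hours at 37 degrees C. Cell viability came from CellTiter-Glo luminescence; curves were classified by r2, response magnitude and activity.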
* = called active by the depositor; i = inactive; u = inconclusive; x = no result given; [ ] = dose if it differs, or a comment. Unless noted, calls follow the shape of the dose curve; as a rule, active = well fitted curve in the direction sought with a large enough effect; inconclusive = small, poorly fitted or top-dose-only effect, or another doubt; inactive = no such curve, though single readings can be large; an effect the other way counts as inactive or inconclusive. Unless noted, % is scaled to controls: 0 for no effect and ±100 for the full control effect.

SMILES | KB-V1 MDR tox | HT1080 IDH1KD tx | KB-3-1 tox | IL1B secr inh | HT1080-NT tox
COc1ccc(/C=C/C(=O)OCC(=O)c2cc(C)ccc2C)cc1 | i | 8% | i | -7 | 15%
CN(CCC#N)C(=O)COC(=O)c1ccccc1C(=O)c1ccc(Cl)c([N+](=O)[O-])c1 | i | 16µM* | u | -106* | 10µM*
COc1ccccc1OCCn1cc(C(=O)c2ccco2)c2ccccc21 | 13µM* | -14% | i | -18 | -15%
CCCSc1oc(-c2cccs2)nc1S(=O)(=O)c1ccc(Cl)cc1 | i | x | i | x | x
Cc1cc(/C=C2/SC(=S)N(c3cccc(Cl)c3)C2=O)c(C)n1-c1cccnc1 | i | 3.3µM* | i | -64* | u
CCOc1ccc(NC(=O)C2CCN(S(=O)(=O)c3cccs3)CC2)cc1 | u | -1% | u | -58* | -29%
CC(C)c1ccc(Cc2cn3cc(-c4cc5ccccc5oc4=O)nc3s2)cc1 | u | x | 0.58µM* | x | x
COc1cccc(N2CCN(CC(=O)Nc3ccc(S(=O)(=O)N4CCCCCC4)cc3)CC2)c1 | 21µM* | -14% | i | 39 | 0%
COc1ccc(NC(=O)c2ccc3c(=O)n4c(nc3c2)CCCCC4)cc1 | u | -22% | i | 2 | -6%
COc1ccc(NC(=O)C2CC(=O)N(c3ccccc3Cl)C2)c(OC)c1 (stereo not drawn) | i | -3% | i | -13 | 4%
COc1ccc(OCCN2CCC(C(=O)NC(c3ccc(Cl)cc3)c3cnccn3)CC2)cc1 (stereo not drawn) | i | -19% | i | -54* | -14%
Cc1nn(Cc2c(Cl)cccc2Cl)c(C)c1NC(=O)c1cn(-c2ccccc2)nc1-c1ccccc1 | 9.2µM* | 4.1µM* | 8.2µM* | 28 | 3.7µM*
Cc1ccccc1CSCCNC(=O)CSCc1ccc([N+](=O)[O-])cc1 | 16µM* | -2% | i | 0 | -2%
COc1ccc(/C=N/NC(=O)c2cccc(Br)c2)cc1CSc1ccccn1 | 12µM* | 7% | u | 10 | 5%
Cc1ccc(C(=O)NN2C(=O)C3C(C2=O)C2C=CC3C23CC3)cc1 (stereo not drawn) | i | -3% | i | -3 | -1%
O=C1c2cccc3cccc(c23)C(=O)N1CC1CCN(S(=O)(=O)c2ccccc2)CC1 | i | -1% | i | 31 | 16%
COc1ccc([C@H]2CC(=O)C=C(c3cc(C=O)ccc3OC)C2)cc1 | u | 15µM* | 16µM* | 39 | u
CCOc1ccc(S(=O)(=O)c2cn(Cc3ccccc3C)c3ccc(OC)cc3c2=O)cc1 | i | x | i | x | x
O=C(c1noc2c1CCCC2)N1CCC(CO)(Cc2ccccc2Cl)CC1 | i | -5% | i | -81* | -3%
CN1CCCCCC1=Nc1ccc([N+](=O)[O-])cc1 | i | 1% | i | 2 | -2%
O=C(OCC(=O)N1CCc2ccccc21)c1c2c(nc3ccccc13)CCCC2 | 9.2µM* | u | u | -20 | -15%
O=C(O)c1ccc2c(ccc3nn(-c4ccc(/C=C/c5ccc(-n6nc7ccc8cc(C(=O)O)ccc8c7n6)cc5[S+](=O)([O-])[O-])c([S+](=O)([O-])[O-])c4)nc32)c1 | i | x | i | x | x
C=CC(=O)Nc1ccc(N(C)c2ccnc(Nc3ccc(N4CCN(C)CC4)cc3)n2)cc1 | u | -22% | i | -77* | -28%
C/C=C/c1ccc(O)c(OC)c1 | i | 0% | i | -4 | -2%
Cc1sc2c(c1C)C(O)=C(C(=O)Nc1ccccc1)S(=O)(=O)N2C | i | -9% | i | 21 | 3%
SMILES | KB-V1 MDR tox | HT1080 IDH1KD tx | KB-3-1 tox | IL1B secr inh | HT1080-NT tox
COC(=O)c1ccccc1NC(=O)CNCCc1ccc(OC)c(OC)c1 | u | 8% | i | 2 | 18%
CCCSc1nn2c(=O)c3ccccc3nc2s1 | i | -11% | i | 15 | -2%
CC(C)CN(CCCNC(=O)c1cc(=O)[nH]c2ccc(S(=O)(=O)N3CCCCCC3)cc12)CC(C)C | i | x | i | x | x
CCCNC(=O)C1(C)CCCN(Cc2ccc(-c3ccccc3)o2)C1 (stereo not drawn) | i | u | i | -23 | -10%
C/C(=N\NC(=O)c1ccccc1O)c1ccc(NC(=O)c2ccccc2)cc1 | i | -20% | i | -29 | -20%
CN(Cc1ccc(OC(F)F)cc1)C(=O)/C=C/c1ccc(S(=O)(=O)N2CCOCC2)cc1 | i | -3% | i | -66* | 2%
CC(CCNC(=O)c1ccccc1)(CCNC(=O)c1ccccc1)[N+](=O)[O-] | 15µM* | 5% | i | -16 | 0%
CN(C(=O)COC(=O)CCCN1C(=O)c2cccc3cccc(c23)C1=O)C1CCS(=O)(=O)C1 (stereo not drawn) | i | 6% | i | -3 | 9%
CCCC(=O)N1CCC1(C)C(=O)NS(=O)(=O)c1cccc(Cl)c1 (stereo not drawn) | i | u | i | 27 | 11%
CN(C)S(=O)(=O)c1cccc(NC(=O)CSc2nc3c(cc2C#N)C(=O)CC(C)(C)C3)c1 | 16µM* | u | 21µM* | -58* | u
Cc1cccc(-n2nc(C(=O)c3ccco3)cc(-c3nc4ccccc4[nH]3)c2=N)c1 | i | -7% | i | -12 | 0%
CCN(CC)C(=O)c1cccc(-c2csc(C(C)(O)c3ccncc3)n2)c1 (stereo not drawn) | i | u | i | -1 | u
CCN(CC(=O)Nc1cc(S(=O)(=O)N2CCOCC2)ccc1Cl)Cc1ccccc1 | i | -19% | i | -58* | -11%
COc1ccccc1NC(=O)N1CC(=O)Nc2sc3c(c2C1c1ccccc1)CCCC3 (stereo not drawn) | i | x | i | x | x
Cc1cc(C(N)=O)c2ccccc2n1 | i | -9% | i | 16 | 1%
COc1ccc(OC)c(NC(=O)Nc2nc(C(N)CCc3ccccc3)cs2)c1 (stereo not drawn) | u | 21µM* | u | x | u
Cc1nc2cc(C(=O)OCC(=O)NC34CC5CC(CC(C5)C3)C4)ccc2n1-c1ccccc1 | i | 3% | i | -66* | -13%
S=C(NN=C(c1ccccc1)c1ccccn1)N(Cc1ccccn1)Cc1ccccn1 | i | 8.2µM* | u | -58* | 16µM*
Cc1cnc(-c2nc3ccccc3n2C(C(=O)NC(C)(C)C)c2ccccc2)cn1 (stereo not drawn) | i | 22% | i | 11 | 7%
Cc1ccc(C)c(S(=O)(=O)Nc2ccc(O)c3ccccc23)c1 | i | -7% | i | -12 | -12%
CCOC(=O)c1ccc(NC(=O)N2CCN(c3ccccn3)CC2)cc1 | 16µM* | 7% | i | 3 | 4%

Screening data (PubChem)
